Assay results taken from the supplement of paper PMC11417369.
Whole data set: some 25,000 sequences, median “ln(normalized median fluorescence intensity)” near 6.7, cut for the highest 2% near 10. Many of the other results were omitted from the sample, so the highest values are more common in it than they were.

Test system: PfHDP1 homeodomain (GST-tagged)
Test: gcPBM binding intensity (ln(normalized median fluorescence intensity)); higher = stronger DNA binding
Method in brief: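 GST-fused DNA-binding domains of P. falciparum, expressed in E. coli, were applied at about 25 μg on average for 1 h to an Agilent 4 × 180k array of primer-extended double-stranded 36-bp intergenic genomic probes and negative controls. Binding intensity is the highest Masliner-normalised natural-log median intensity across replicate spots of either probe orientation, measured with Alexa488 anti-GST antibody and a 488 nm scan.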

Sequence	gcPBM binding intensity (ln)
GTATATCACACATTTGCATGTTGTCAATAGTTTATC [TGCATGCA_site134]	6.93
TTTTTTATTGTGATACGTATATTATTTTATGATTAA [GTGCAC_negctrl_site202]	6.82
ATTATATATATGTGCACACAAAAGATATATATATAT [CACACA_site5205]	11.1
TTCATATATAATTGTACACACAAAAACGACATTGTG [CACACA_site2074]	7.05
ATAAAATAATCTTATGCACACCAAAAATTTATATAA [CACACA_site8332]	10.4
TTTTTATCAAATAAATGTACACATATTAAATGAAAT [XGTACX_site555]	6.6
CAACATTAATATAAAGCACACATATATATAATATAT [CACACA_site8064]	6.39
TGTATGTATTTTCAATGTACATAAAAAAAAAAAAAA [XGTACX_site4397]	6.71
TATAAAATAATTAAATGTACATAATATATAAAATAT [XGTACX_site6777]	6.69
ATATATATATTTATATTTATATGTAAATATCAACGT [TGCATGCA_negctrl_site32]	8.19
ATTAAGTACTAAAAAGTGCAGTTCGGTACTGTGCTT [GTGCAC_site9755]	6.42
TATGAATATTGCATGTGTACCTATTATCCTTTTAAA [XGTACX_site4311]	6.95
GAGGTACATTAATTAGTGCATTAAAATTTTTATCCT	9.85
TATGTATGTATTAATGCGCACACAAAAAATAACAAT [CACACA_site8551]	7.73
TAAAAATATATACATACATGCATACATATATATGTA [TGCATGCA_site774]	6.47
GAACAAATTAAATAGGTGCATTAACATGTTCTATTT [GTGCAC_site9729]	10.1
GAACAATATATTTGCACACAAAAAATATATATTTAT [CACACA_site3317]	10.7
ATATATATATATATATGTACATATTTTTAATTATAA [XGTACX_site7444]	9.45
TGAACATATTAAAATTGTACATATGCACAATATGTA [XGTACX_site6801]	9.28
AATGAATCCTTATATACACACATTATTATATTATAT [CACACA_site3108]	7.23

Sequence	gcPBM binding intensity (ln)
TTAATACATATATATATATTATATATATATATATAT [TGCATGCA_negctrl_site177]	8.89
TATTTATTTTTTTTTGTGCACTTAATATAATCTTAC	9.51
AACGATATCTGTACTACACACATTATGTCATCCTAT [CACACA_site5374]	6.81
AGTATATACACGTGCGTGCACAGATATTCTTTTTTT [GTGCAC_site9398]	9.58
TTAAAAAAGAATTGTGCACACACAAAAAATGTTCAT [CACACA_site1102]	10.6
TTTGAACTCTTAAGTGGTACAAATTTGTATTTTCTC [XGTACX_site2322]	6.52
AATGCACAGCTCTTAGGCAAAAGTGGGTATTTACAC [GTGCAC_negctrl_site579]	8.63
TATAATATTCCTTTTTAACACACATATGAACAAATA [CACACA_site7932]	6.77
GAATATAATCTGTATTGTACGAAAGTTGAACACTTG [XGTACX_site8895]	6.3
TTAATAATAAAAAGGAGTACACTAATATACTATAAA [XGTACX_site2346]	6.35
TGTATAATATTTGGTGCACACAAATTAACAACTGTT [CACACA_site9245]	10.6
TATGTGTATAATAAAAGTACATATATTATTATATAA [XGTACX_site8556]	6.35
TATTTATTTAATTACACACGAACATATAACCATTTC [CACACA_site211]	6.81
TTTTATCACATTATTGCACACACATAAAGAAAAAAA [CACACA_site8922]	9.63
AATGAGCGTTAAAAATGTACAGAAAATTGGAATTAT [XGTACX_site5743]	6.75
AATTATTAGCGTGGTGTGCACAAAATTATGGACACA	9.8
TATACAAACTATGATGCACACATATATATATGTATA [CACACA_site8327]	8.97
AAAAAAAAAAAAAGCACACACACATATGCGTATATA [CACACA_site953]	6.43
TTTTTTTTTTTTGGTGCATGCACATTTTGTTTTTTT [TGCATGCA_site570]	10
AGGATATAAAGTTGTGCATGTCAAGTGCACCGTATT [TGCATGCA_site451]	10.2

Sequence	gcPBM binding intensity (ln)
TTATGTAGTATAATGAGTACTAAATATAGATATGTT [XGTACX_site6335]	6.56
ACATATTAAATATGAGTGCAATATATATATATATAA	9.25
AAAAATATAAAAATAGCACACATATATACATATATA [CACACA_site7901]	6.67
CATTATAAAAAATAAAAAAGAAATAATTGTATATGC [CACACA_negctrl_site478]	6.62
ATTTATATTATAATATGTACACAAAAAAAATTAGGA [XGTACX_site565]	6.91
TTTTTTTATCAATGTTGTACTTTTTTTTTTTTCCAT [XGTACX_site8864]	6.18
AACTTTTTTATATGCACACATAAACAAGGATATATA [CACACA_site2874]	10.3
TTATATTTTAAGAAATGTACATGATATAATTATCAA [XGTACX_site8693]	6.39
TTCATATAAATACATGCACACAAAAATATCAATACA [CACACA_site8753]	8.91
ATATTTCATTAATGAACACACAAAGAGGTATATAAA [CACACA_site1519]	6.86
TAAGTGCATGAGATATGTACATATATAAAATATATA [XGTACX_site3294]	9.2
AAAAAAGATAATTATGCACACACACCCACCCACCCA [CACACA_site8825]	9.38
TTACATAATATATGTACACACGCAAATACTTAGAAT [CACACA_site320]	6.63
AAATTCCACCAACACACACACATATAAATAAATAAA [CACACA_site1233]	6.84
TATATTTATATATTAGTGCACTTTTTGTTAATTTTT	10.3
AATATAATATAATGCACACATAAAAAAAAAAAAAAA [CACACA_site304]	10.9
ATTATCAATATGAAGGTGCATTTAAATAATATTTAC	9.62
AACTCATAGCGGTGTGCACACAAAAAATTAAAAAAA [CACACA_site3033]	11
AGGTGCAAAAATAAAACATGCAAAAATAAAAATGAA [TGCATGCA_site502]	10.7
